ChEMBL document CHEMBL3988442, “University of Dundee, Small-Polar-MMV Screening Library” (2021)
For some of these results: Measured potencies and affinities stand elsewhere.

Tests used:
Set-up in all cases: scale not given: direction of the effect not stated beside the values
[1] = target: Protein translocase subunit SecA (Escherichia coli (strain K12)) (UniProt P10408); experiment: Assay to Identify E. coli SecA ATPase Inhibitors; format: functional; conditions: 30 µM
[2] = target: T1, Ubiquitin-activating enzyme e1, putative (Leishmania donovani (strain BPK282A1)) (UniProt E9BSI1); experiment: Leishmania donovani Ubiquitin Activating Enzyme (LdE1); format: functional; conditions: 30 µM
T1 sequence (whole entry): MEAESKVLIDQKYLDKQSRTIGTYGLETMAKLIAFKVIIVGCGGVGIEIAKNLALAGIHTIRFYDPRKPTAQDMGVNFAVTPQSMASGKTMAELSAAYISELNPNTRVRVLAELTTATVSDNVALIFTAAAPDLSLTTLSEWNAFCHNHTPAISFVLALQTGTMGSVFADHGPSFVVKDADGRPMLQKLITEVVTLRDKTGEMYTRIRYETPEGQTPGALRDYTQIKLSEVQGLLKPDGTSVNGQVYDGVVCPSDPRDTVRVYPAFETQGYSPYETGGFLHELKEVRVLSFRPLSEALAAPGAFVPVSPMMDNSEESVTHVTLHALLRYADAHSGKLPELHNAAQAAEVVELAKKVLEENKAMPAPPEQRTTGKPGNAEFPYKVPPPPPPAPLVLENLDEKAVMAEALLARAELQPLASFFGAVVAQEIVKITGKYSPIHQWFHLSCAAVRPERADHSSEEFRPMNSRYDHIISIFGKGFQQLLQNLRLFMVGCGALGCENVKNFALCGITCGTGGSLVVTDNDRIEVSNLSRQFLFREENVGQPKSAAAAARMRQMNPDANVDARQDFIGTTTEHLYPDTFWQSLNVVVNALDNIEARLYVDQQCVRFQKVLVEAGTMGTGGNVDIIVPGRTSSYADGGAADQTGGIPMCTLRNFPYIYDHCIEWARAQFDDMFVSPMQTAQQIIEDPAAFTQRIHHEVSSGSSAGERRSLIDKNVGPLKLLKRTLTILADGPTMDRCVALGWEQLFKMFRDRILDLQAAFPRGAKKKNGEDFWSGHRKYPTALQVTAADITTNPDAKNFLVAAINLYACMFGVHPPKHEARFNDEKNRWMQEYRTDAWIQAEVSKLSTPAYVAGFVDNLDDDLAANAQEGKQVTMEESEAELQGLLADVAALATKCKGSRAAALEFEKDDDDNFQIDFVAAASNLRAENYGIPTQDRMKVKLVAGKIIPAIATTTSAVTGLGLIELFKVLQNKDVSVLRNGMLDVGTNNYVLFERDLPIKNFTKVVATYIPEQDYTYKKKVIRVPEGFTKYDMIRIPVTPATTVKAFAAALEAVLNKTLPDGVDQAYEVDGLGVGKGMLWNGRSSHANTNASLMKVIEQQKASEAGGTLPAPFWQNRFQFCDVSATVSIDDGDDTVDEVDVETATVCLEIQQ

[3] = target: T2, Aspartate--tRNA(Asp/Asn) ligase (Mycobacterium tuberculosis (strain ATCC 25618 / H37Rv)) (UniProt P9WFW3); experiment: Assay for Asp RNA synthetase-1 from Mycobacterium tuberculosis; format: functional; conditions: 30 µM; further: in the data most compounds retested in dose-response had high values
T2 sequence (whole entry): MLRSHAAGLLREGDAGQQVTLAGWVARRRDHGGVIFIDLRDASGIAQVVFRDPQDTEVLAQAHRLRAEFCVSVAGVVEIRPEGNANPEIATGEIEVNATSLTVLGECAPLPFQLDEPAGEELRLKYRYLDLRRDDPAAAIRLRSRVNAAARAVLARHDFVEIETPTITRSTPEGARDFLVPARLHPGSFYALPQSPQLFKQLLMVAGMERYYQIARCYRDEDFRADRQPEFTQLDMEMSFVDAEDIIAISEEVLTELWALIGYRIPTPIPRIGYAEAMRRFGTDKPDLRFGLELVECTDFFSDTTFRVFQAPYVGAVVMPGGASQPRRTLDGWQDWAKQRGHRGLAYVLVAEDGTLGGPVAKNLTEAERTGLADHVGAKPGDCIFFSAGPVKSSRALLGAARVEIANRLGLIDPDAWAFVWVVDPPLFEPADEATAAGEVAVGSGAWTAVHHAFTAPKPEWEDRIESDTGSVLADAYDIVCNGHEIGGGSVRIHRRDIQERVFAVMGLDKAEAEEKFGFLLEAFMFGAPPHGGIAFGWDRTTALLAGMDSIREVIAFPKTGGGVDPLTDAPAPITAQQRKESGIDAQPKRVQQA

[4] = target: Sialic acid-binding Ig-like lectin 9 (Homo sapiens) (UniProt Q9Y336); experiment: Hs-Siglec9 ALPHAscreen SOP 20170721; conditions: 10 µM
Chain of Sialic acid-binding Ig-like lectin 9 (Homo sapiens) (Q9Y336 whole entry): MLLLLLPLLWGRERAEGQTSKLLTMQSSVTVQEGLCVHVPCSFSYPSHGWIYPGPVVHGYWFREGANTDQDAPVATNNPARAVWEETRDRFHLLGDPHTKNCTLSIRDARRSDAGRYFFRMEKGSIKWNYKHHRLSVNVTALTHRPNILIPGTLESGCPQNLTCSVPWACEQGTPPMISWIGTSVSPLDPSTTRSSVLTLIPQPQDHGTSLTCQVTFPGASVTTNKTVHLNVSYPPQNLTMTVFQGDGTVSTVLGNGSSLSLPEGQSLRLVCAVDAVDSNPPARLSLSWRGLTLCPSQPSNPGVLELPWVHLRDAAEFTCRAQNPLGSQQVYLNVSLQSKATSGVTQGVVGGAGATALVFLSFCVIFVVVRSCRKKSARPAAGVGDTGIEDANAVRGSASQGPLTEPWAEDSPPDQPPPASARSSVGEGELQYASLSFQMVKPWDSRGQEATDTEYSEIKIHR

Trypanosoma cruzi = experiment: Trypanosoma cruzi phosphomannomutase and mannose-1-phosphate guanylyltransferase assay; format: functional; conditions: 10 µM
[5] = target: T3, Arginase-2, mitochondrial (Homo sapiens) (UniProt P78540); experiment: in vitro enzyme assay to detect the production of urea directly proportional to the activity of Arginase II; format: functional; conditions: 33.3 µM; further: in the data most compounds retested in dose-response had high values
T3 sequence (whole entry): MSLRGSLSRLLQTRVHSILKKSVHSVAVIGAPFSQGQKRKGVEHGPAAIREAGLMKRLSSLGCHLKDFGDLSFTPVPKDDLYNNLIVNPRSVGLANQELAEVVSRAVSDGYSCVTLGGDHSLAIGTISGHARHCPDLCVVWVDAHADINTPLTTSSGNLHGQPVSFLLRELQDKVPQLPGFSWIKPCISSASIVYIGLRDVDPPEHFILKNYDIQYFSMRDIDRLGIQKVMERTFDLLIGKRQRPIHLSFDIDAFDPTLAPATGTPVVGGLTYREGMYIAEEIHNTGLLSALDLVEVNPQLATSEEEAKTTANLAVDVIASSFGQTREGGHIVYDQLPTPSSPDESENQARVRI

[6] = target: T4, Proteasome subunit beta (Trypanosoma cruzi) (UniProt O96673); experiment: Trypanosoma cruzi proteasome chymotrypsin-like activity (TcProtChymo) assay.; further: in the data most compounds retested in dose-response had high values; format: functional; conditions: 9.37 µM
T4 sequence (whole entry): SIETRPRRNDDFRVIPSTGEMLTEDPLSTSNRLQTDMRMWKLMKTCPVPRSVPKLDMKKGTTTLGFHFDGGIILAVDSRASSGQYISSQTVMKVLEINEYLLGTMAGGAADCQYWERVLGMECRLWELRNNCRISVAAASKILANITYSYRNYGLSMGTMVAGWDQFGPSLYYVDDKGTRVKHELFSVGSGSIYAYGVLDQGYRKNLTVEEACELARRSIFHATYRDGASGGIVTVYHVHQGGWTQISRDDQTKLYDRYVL

Homo sapiens = species on record: Homo sapiens; experiment: To identify inhibition of the IFN signalling (Jak-Stat) pathway via expression of an eGFP reporter gene under the control of an IFN-stimulated response element (ISRE) containing MxA promoter.; format: functional; conditions: 30 µM
[7] = target: Shiga toxin 2 (Escherichia coli O157:H7) (UniProt P09385+P09386); experiment: E. coli 0.157:H7 Shiga Toxin SOP - stx2 screening assay; format: functional; conditions: 30 µM
[8] = target: T5, Tyrosyl-tRNA synthetase, putative (Trypanosoma cruzi (strain CL Brener)) (UniProt Q4DSP6); experiment: Trypanosoma cruzi tyrosyl tRNA synthetase (TcYRS) _High Tyrosine SOP; format: functional; conditions: 30 µM; further: in the data most compounds retested in dose-response had high values
T5 sequence (whole entry): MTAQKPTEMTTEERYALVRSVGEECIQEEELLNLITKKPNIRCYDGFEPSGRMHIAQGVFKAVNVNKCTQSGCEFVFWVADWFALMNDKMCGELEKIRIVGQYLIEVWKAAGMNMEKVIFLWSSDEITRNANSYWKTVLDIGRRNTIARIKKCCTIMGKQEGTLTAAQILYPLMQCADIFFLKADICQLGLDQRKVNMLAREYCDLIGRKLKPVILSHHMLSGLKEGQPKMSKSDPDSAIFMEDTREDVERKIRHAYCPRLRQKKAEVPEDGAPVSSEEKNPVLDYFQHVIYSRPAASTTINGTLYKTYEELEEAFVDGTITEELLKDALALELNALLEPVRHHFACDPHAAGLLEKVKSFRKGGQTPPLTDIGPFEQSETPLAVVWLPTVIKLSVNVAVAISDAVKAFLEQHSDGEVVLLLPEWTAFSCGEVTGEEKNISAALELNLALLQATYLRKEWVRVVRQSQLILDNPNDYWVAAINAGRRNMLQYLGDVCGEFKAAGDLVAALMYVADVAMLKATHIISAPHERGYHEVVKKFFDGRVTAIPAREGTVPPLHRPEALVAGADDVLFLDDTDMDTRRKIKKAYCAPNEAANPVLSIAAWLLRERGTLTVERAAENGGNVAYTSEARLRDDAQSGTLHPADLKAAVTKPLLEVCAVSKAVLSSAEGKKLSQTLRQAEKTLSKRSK

[9] = target: T5, Tyrosyl-tRNA synthetase, putative (Trypanosoma cruzi (strain CL Brener)); experiment: Trypanosoma cruzi tyrosyl tRNA synthetase (TcYRS) SOP; format: functional; conditions: 30 µM
[10] = target: Chromo domain-containing protein 1 (Saccharomyces cerevisiae (strain ATCC 204508 / S288c) (Baker's yeast)) (UniProt P32657); experiment: ScCHD-1 Enzyme Inhibition Assay; format: functional; conditions: 30 µM; further: in the data most compounds retested in dose-response had high values
Chain of Chromo domain-containing protein 1 (Saccharomyces cerevisiae (strain ATCC 204508 / S288c) (Baker's yeast)) (P32657 whole entry, the tested form may be a part): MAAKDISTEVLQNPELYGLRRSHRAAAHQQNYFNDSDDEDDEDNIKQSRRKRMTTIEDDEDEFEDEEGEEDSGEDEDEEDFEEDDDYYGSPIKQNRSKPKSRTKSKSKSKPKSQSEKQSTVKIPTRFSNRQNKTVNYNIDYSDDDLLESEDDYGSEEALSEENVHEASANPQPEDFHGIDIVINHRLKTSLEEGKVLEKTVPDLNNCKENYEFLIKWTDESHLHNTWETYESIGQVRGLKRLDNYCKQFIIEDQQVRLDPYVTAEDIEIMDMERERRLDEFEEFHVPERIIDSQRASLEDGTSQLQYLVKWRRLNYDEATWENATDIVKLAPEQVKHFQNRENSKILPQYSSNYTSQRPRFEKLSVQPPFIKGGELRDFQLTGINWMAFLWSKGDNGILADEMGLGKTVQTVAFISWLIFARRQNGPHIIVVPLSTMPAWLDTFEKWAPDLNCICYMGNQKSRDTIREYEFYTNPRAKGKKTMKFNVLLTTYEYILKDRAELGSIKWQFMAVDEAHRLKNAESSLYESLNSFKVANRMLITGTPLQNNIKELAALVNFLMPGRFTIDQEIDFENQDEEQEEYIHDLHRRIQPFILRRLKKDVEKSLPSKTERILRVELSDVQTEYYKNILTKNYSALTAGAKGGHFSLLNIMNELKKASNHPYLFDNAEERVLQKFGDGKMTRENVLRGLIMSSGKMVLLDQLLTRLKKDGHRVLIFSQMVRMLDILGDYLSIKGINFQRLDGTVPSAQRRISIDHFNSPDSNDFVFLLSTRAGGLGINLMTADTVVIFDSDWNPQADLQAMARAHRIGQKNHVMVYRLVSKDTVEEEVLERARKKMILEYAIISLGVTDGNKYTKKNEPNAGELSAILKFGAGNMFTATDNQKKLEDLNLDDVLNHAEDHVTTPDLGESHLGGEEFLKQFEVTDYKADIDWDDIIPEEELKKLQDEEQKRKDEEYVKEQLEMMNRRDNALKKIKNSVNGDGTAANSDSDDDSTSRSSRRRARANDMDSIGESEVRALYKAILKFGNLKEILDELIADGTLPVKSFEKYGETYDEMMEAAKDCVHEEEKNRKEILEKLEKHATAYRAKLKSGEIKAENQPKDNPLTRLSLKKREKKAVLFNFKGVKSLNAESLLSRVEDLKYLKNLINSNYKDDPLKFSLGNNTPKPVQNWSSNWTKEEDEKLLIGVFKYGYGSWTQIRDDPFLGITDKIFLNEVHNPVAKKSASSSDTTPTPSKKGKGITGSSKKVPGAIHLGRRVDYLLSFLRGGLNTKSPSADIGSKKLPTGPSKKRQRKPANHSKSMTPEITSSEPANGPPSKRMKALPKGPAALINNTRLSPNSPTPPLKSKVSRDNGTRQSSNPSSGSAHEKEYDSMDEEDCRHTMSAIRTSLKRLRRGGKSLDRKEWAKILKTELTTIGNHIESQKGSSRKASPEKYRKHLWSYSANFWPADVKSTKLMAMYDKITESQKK

[11] = target: AMP-activated protein kinase, AMPK (Homo sapiens) (UniProt P54646+O43741+P54619+Q9UGJ0+Q9Y478+Q13131+Q9UGI9); experiment: AMP-dependent Kinase enzyme assay. An in vitro enzyme assay that detects ADP turnover that is directly proportional to AMPK activity. This uses naive AMPK that is activated during the assay with MK-8722; format: functional; conditions: 30 µM

Chain of Protein translocase subunit SecA (Escherichia coli (strain K12)) (P10408 whole entry): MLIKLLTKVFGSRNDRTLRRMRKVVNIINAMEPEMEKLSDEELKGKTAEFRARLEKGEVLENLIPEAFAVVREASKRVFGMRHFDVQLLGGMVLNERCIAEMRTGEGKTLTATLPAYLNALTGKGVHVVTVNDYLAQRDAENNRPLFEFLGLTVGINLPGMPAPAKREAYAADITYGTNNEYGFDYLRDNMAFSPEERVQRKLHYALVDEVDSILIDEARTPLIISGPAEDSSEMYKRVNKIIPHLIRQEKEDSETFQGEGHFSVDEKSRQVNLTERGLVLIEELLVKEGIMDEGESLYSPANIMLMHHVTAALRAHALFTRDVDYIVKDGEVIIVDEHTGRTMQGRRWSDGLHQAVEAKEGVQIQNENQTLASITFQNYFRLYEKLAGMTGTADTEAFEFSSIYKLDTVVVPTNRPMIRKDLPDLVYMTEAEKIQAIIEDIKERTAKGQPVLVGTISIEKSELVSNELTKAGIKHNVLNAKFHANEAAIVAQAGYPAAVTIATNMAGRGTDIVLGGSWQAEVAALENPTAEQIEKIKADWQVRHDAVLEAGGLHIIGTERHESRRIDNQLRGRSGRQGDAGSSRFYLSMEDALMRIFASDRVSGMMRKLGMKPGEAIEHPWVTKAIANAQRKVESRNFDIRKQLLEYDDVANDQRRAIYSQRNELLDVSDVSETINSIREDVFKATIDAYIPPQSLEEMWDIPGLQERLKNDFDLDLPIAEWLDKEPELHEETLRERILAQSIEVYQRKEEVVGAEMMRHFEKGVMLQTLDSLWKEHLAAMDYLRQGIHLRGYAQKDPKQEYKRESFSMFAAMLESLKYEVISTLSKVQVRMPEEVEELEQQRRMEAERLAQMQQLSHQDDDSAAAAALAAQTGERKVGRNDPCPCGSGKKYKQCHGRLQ

SMILES | Percent Effect [1] | Percent Effect [2] | Percent Effect [3] | Percent Effect [4] | Percent Effect (Trypanosoma cruzi) | Percent Effect [5] | Percent Effect [6] | Percent Effect (Homo sapiens) | Percent Effect [7] | Percent Effect [8] | Percent Effect [9] | Percent Effect [10] | Percent Effect [11]
COc1ccc(C(=O)C2CCCN(Cc3ccncc3)C2)c(OC)c1 (stereo unspecified) | -6.33% | 5.41% | -0.276% | 12.6% | 5.33% | 15% | 5.31% | 10.7% | 11% | 5.85% | 12.2% | 83.7% | –
C[C@@H]1C(=O)NC[C@H]2CN(Cc3ccsc3)C[C@H]21 | -2.31% | 3.9% | -1.43% | 1.3% | 1.88% | -0.457% | -4.55% | -3.55% | -20.9% | 6.76% | 10% | -9.75% | –
CC(=O)N1CCN(Cc2ccccn2)CC2(CC(=O)N(C)C2)C1 (stereo unspecified) | -0.0517% | -29.9% | -4.78% | 4% | 0.938% | -1.37% | 3.35% | -20.2% | 2.99% | 6.76% | 7.5% | -1.54% | –
COCCNC(=O)[C@@]12CCO[C@@H]1CCN(Cc1c(C)noc1C)C2 | -4.83% | 14.3% | 11.2% | -7.07% | 1.85% | 3.24% | 8.91% | -9.54% | -12.8% | 14.2% | 12.8% | -1.61% | –
Cc1cccc(CN2C(=O)C[C@H]3[C@@H]2CCN3CC2CC2)n1 | -1.8% | -22.1% | 3.32% | 2.35% | 0.563% | 1.83% | 12.3% | -5.79% | 4.71% | 12.6% | 12.5% | -5.44% | –
CNCCc1nc2cc(F)ccc2[nH]1 | -3.21% | 0% | 5.99% | -3.69% | -6.13% | 5.21% | 5.23% | 4.18% | – | -4.92% | -8.64% | -3.45% | -8.1%
COCC1CC2(CCN(Cc3ccccn3)CC2)CN1C(C)C (stereo unspecified) | -6.44% | 6.49% | 4.1% | 6.75% | 7.11% | -8.1% | 7.5% | 2.62% | -1.31% | 3.68% | 12.8% | 2.02% | –
C[C@H]1C(=O)NC[C@H]2CN(Cc3ccccc3)C[C@H]21 | -1.35% | -1.3% | 0.819% | -0.437% | 1.5% | -0.457% | -1.12% | 13.9% | 5.59% | 4.83% | 0% | 0.883% | –
Cn1ccnc1CN1CCC2(CC(=O)N(c3cncnc3)C2)C1 (stereo unspecified) | -1.68% | 2.7% | -3.41% | 1.79% | -2.64% | 2.23% | 21.2% | 2.89% | 0.165% | 2.16% | 12.8% | 1.86% | 10%
Cc1noc(C)c1CN1CC[C@H]2OCC[C@@]2(C(=O)N2CCCO2)C1 | -4.42% | 6.49% | 6.12% | -7.21% | -3.6% | 3.24% | 16.5% | -11.1% | -3.97% | 11.1% | 10.3% | 3.94% | –
